# How the values were obtained:
# Test in all cases: DAPPL (digital affinity profiling via proximity ligation, sequencing); 10 mM Tris-HCl pH 7.5, 50 mM NaCl, 1 mM DTT, 4% glycerol, room temperature, 30 min; GST-TFs on glutathione beads, 16-mer random dsDNA library, 0.1% formaldehyde crosslink after washing; high values mean tight binding
# Details in all cases: protein: recombinant; tags: N-terminal GST; dsDNA, one strand shown
# FLI1 = target: T1, FLI1 (Homo sapiens, UniProt Q01543 1-452)
# T1 sequence: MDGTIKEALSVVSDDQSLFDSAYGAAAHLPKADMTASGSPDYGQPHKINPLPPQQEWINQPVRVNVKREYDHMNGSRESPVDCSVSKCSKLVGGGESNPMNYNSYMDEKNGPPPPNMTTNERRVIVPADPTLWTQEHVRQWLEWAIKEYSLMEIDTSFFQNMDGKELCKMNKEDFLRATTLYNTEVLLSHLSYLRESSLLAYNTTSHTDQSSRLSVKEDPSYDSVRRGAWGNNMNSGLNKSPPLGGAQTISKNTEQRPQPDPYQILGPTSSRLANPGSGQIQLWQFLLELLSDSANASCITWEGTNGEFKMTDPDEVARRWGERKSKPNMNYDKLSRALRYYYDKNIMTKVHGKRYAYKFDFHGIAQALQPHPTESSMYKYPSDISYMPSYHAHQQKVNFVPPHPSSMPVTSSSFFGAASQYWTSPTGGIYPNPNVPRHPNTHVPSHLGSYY
# Procedure, shortened: (§1)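 Human transcription factors were made in yeast as GST fusions, captured on glutathione beads and barcoded with DNA. With a tag-only sample included, the pool was incubated with 200 nmole of a random double-stranded 16-mer DNA library in Tris/NaCl/DTT/glycerol buffer at room temperature for 30 min, then crosslinked with 0.1% formaldehyde after washing, ligated by proximity, amplified and sequenced. For binding signal, each hexamer's read frequency for a factor is divided by its frequency for the tag-only sample.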
# ELK1 = target: T2, ELK1 (Homo sapiens, UniProt P19419 1-428)
# T2 sequence: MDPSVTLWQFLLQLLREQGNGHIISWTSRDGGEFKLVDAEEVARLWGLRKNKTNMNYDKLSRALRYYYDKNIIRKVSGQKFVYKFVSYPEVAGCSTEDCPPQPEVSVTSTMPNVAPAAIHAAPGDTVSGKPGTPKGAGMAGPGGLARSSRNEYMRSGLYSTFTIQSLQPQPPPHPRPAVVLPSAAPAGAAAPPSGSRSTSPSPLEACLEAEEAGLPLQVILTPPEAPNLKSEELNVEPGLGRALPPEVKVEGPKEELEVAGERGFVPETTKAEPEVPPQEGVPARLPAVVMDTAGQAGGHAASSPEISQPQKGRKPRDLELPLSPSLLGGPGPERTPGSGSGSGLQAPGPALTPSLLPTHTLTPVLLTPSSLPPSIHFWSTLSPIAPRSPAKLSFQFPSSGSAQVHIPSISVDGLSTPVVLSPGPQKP
# Procedure, shortened: as §1
# GABPA = target: T3, GABPA (Homo sapiens, UniProt Q06546 1-454)
# T3 sequence: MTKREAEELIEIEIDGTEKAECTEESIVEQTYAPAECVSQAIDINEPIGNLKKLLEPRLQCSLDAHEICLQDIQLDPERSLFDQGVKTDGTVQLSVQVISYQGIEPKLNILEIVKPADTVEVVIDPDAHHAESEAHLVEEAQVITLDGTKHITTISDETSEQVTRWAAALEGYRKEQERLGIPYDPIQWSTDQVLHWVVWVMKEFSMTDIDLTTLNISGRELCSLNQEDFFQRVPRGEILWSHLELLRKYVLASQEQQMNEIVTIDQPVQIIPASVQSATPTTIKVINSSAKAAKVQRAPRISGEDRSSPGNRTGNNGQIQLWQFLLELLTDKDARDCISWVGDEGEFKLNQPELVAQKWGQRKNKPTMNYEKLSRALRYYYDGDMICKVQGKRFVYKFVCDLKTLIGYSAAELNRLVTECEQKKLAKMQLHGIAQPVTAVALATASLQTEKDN
# Procedure, shortened: as §1
# ERG = target: T4, ERG (Homo sapiens, UniProt P11308 1-479)
# T4 sequence: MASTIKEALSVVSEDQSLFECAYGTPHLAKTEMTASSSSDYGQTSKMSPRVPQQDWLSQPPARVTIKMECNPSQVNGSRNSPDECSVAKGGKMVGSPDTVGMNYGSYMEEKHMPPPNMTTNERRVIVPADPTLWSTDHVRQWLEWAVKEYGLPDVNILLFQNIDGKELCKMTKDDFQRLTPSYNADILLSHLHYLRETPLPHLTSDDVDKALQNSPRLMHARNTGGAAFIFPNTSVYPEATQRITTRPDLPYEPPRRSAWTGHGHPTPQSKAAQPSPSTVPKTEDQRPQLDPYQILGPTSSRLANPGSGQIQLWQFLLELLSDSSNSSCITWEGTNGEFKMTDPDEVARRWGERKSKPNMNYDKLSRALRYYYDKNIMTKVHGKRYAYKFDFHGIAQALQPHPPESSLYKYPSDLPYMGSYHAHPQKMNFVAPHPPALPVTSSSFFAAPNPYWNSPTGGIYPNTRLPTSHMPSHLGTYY
# Procedure, shortened: as §1
# ELF1 = ELF1 (Homo sapiens, UniProt P32519 1-619)
# Sequence of ELF1 (P32519 whole entry): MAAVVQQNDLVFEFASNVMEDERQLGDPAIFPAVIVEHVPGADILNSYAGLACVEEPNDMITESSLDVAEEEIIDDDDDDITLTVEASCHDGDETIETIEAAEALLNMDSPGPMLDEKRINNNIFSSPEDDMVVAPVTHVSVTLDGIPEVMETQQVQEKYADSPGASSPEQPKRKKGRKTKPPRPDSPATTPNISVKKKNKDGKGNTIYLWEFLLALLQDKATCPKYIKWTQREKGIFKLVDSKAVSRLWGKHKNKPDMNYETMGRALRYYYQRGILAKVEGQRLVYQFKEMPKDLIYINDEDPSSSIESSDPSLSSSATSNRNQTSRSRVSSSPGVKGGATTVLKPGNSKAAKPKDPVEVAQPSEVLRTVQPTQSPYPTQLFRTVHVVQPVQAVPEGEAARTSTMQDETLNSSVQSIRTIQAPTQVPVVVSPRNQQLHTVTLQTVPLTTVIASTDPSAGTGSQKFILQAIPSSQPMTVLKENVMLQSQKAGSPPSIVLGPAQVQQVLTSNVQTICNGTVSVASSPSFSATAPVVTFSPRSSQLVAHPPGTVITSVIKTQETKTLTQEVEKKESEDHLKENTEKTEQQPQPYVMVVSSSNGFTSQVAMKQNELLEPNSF
# Procedure, shortened: as §1
# EHF = target: T5, EHF (Homo sapiens, UniProt Q9NZC4 1-300)
# T5 sequence: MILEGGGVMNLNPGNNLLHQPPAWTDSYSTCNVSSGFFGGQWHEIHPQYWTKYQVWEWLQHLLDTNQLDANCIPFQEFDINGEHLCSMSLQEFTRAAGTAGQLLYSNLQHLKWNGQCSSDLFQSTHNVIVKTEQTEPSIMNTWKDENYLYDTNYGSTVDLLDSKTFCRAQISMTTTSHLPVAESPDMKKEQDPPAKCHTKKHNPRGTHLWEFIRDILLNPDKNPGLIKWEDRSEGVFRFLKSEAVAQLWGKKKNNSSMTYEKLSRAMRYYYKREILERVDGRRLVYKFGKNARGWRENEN
# Procedure, shortened: as §1
# SPI1 = SPI1 (Homo sapiens, UniProt P17947 1-270)
# Procedure, shortened: as §1
# SPIB = SPIB (Homo sapiens, UniProt Q01892 1-262)
# Sequence of SPIB (Q01892 whole entry): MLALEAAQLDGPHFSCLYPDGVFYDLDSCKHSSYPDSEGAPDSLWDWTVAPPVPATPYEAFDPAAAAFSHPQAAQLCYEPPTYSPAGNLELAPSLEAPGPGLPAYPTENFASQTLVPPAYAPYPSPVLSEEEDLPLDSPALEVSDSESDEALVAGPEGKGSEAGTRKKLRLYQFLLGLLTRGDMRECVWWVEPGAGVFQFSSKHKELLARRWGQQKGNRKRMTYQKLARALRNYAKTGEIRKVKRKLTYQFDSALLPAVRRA
# Procedure, shortened: as §1
# ELK3 = target: T6, ELK3 (Homo sapiens, UniProt P41970 1-407)
# T6 sequence: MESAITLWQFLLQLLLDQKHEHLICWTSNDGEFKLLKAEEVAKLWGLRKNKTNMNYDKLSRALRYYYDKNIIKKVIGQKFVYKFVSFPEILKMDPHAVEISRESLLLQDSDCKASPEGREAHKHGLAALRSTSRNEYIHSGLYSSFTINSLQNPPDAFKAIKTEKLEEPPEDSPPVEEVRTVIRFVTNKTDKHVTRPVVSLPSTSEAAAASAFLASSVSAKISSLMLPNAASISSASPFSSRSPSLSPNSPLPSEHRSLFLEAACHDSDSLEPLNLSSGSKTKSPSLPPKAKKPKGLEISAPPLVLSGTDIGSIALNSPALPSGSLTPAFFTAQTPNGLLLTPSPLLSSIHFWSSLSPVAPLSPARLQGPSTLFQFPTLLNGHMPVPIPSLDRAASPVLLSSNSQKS
# Procedure, shortened: as §1
Sequence,binding signal (FLI1),binding signal (ELK1),binding signal (GABPA),binding signal (ERG),binding signal (ELF1),binding signal (EHF),binding signal (SPI1),binding signal (SPIB),binding signal (ELK3)
CATTTA,"1.28 fold enrichment (6-mer frequency, TF over GST control)","1.23 fold enrichment (6-mer frequency, TF over GST control)","1.31 fold enrichment (6-mer frequency, TF over GST control)","1.25 fold enrichment (6-mer frequency, TF over GST control)","1.27 fold enrichment (6-mer frequency, TF over GST control)","1.32 fold enrichment (6-mer frequency, TF over GST control)","1.26 fold enrichment (6-mer frequency, TF over GST control)","1.18 fold enrichment (6-mer frequency, TF over GST control)","1.23 fold enrichment (6-mer frequency, TF over GST control)"
TAAATT,"1.26 fold enrichment (6-mer frequency, TF over GST control)","1.22 fold enrichment (6-mer frequency, TF over GST control)","1.2 fold enrichment (6-mer frequency, TF over GST control)","1.22 fold enrichment (6-mer frequency, TF over GST control)","1.27 fold enrichment (6-mer frequency, TF over GST control)","1.32 fold enrichment (6-mer frequency, TF over GST control)","1.22 fold enrichment (6-mer frequency, TF over GST control)","1.3 fold enrichment (6-mer frequency, TF over GST control)","1.31 fold enrichment (6-mer frequency, TF over GST control)"
AACTTT,"1.38 fold enrichment (6-mer frequency, TF over GST control)","1.27 fold enrichment (6-mer frequency, TF over GST control)","1.17 fold enrichment (6-mer frequency, TF over GST control)","1.16 fold enrichment (6-mer frequency, TF over GST control)","1.23 fold enrichment (6-mer frequency, TF over GST control)","1.18 fold enrichment (6-mer frequency, TF over GST control)","1.23 fold enrichment (6-mer frequency, TF over GST control)","1.32 fold enrichment (6-mer frequency, TF over GST control)","1.2 fold enrichment (6-mer frequency, TF over GST control)"
AATACC,"1.25 fold enrichment (6-mer frequency, TF over GST control)","1.09 fold enrichment (6-mer frequency, TF over GST control)","1.09 fold enrichment (6-mer frequency, TF over GST control)","1.21 fold enrichment (6-mer frequency, TF over GST control)","1.19 fold enrichment (6-mer frequency, TF over GST control)","1.19 fold enrichment (6-mer frequency, TF over GST control)","1.14 fold enrichment (6-mer frequency, TF over GST control)","1.16 fold enrichment (6-mer frequency, TF over GST control)","1.25 fold enrichment (6-mer frequency, TF over GST control)"
ATTCGA,"1.3 fold enrichment (6-mer frequency, TF over GST control)","1.22 fold enrichment (6-mer frequency, TF over GST control)","1.37 fold enrichment (6-mer frequency, TF over GST control)","1.33 fold enrichment (6-mer frequency, TF over GST control)","1.41 fold enrichment (6-mer frequency, TF over GST control)","1.29 fold enrichment (6-mer frequency, TF over GST control)","1.32 fold enrichment (6-mer frequency, TF over GST control)","1.38 fold enrichment (6-mer frequency, TF over GST control)","1.25 fold enrichment (6-mer frequency, TF over GST control)"
CATACT,"1.34 fold enrichment (6-mer frequency, TF over GST control)","1.29 fold enrichment (6-mer frequency, TF over GST control)","1.36 fold enrichment (6-mer frequency, TF over GST control)","1.27 fold enrichment (6-mer frequency, TF over GST control)","1.34 fold enrichment (6-mer frequency, TF over GST control)","1.31 fold enrichment (6-mer frequency, TF over GST control)","1.33 fold enrichment (6-mer frequency, TF over GST control)","1.29 fold enrichment (6-mer frequency, TF over GST control)","1.29 fold enrichment (6-mer frequency, TF over GST control)"
ACTTTG,"1.27 fold enrichment (6-mer frequency, TF over GST control)","1.29 fold enrichment (6-mer frequency, TF over GST control)","1.12 fold enrichment (6-mer frequency, TF over GST control)","1.19 fold enrichment (6-mer frequency, TF over GST control)","1.26 fold enrichment (6-mer frequency, TF over GST control)","1.19 fold enrichment (6-mer frequency, TF over GST control)","1.2 fold enrichment (6-mer frequency, TF over GST control)","1.16 fold enrichment (6-mer frequency, TF over GST control)","1.07 fold enrichment (6-mer frequency, TF over GST control)"

# From article PMC7862700, “An all-to-all approach to the identification of sequence-specific readers for epigenetic DNA modifications on cytosine”
